Reference: PubChem BioAssay (NCI)
The panel holds about 83,000 compounds, 20% with a hit somewhere; the sample as a whole holds those more often.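 Activity criterion: percent growth below 10, measured after cells in 96-well plates were exposed to a single compound concentration for 48 hours.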 The source made the active and inactive calls.

How the values were obtained:
Test in all cases: NCI-60 one-dose screen, 48 h (100 = growth as untreated, 0 = no growth, -100 = all killed)
Conditions in all cases: 10 µM unless noted
[1] = tested on: DU-145 prostate
[2] = tested on: K-562 leukemia
[3] = tested on: MALME-3M melanoma
[4] = tested on: MDA-MB-231 breast
[5] = tested on: RXF 393 renal
[6] = tested on: SF-268 CNS
[7] = tested on: SF-295 CNS
[8] = tested on: SF-539 CNS
[9] = tested on: UACC-257 melanoma
[10] = tested on: M14 melanoma
[11] = tested on: HCT-15 colon
[12] = tested on: HT29 colon
[13] = tested on: SNB-75 CNS
[14] = tested on: SNB-19 CNS
[15] = tested on: U251 CNS
[16] = tested on: PC-3 prostate
[17] = tested on: SK-MEL-5 melanoma
[18] = tested on: UACC-62 melanoma
[19] = tested on: LOX IMVI melanoma
[20] = tested on: SK-MEL-28 melanoma

Measured: growth

CNC(=O)c1cc(COc2nnc(Nc3ccc(Cl)cc3)c3ccoc23)ccn1
inactive: [1] 31.9% | [2] 69.7% | [3] 22.4% | [4] 18.5% | [5] 43.1% | [6] 14.2% | [7] 10.4% | [9] 33.3% | [10] 78.9% | [11] 70.1% | [12] 71% | [14] 19.6% | [15] 15.1% | [16] 34.5% | [18] 47.8% | [19] 15.5% | [20] 52.5%
active: [8] -65.6% | [13] -39.3% | [17] -0.858%

CC1(O)CC(c2nc(-c3ccc4ccc(-c5ccccc5)nc4c3)c3c(N)nccn23)C1 (stereo not drawn)
active: [5] 2.73% | [8] -2.47% | [12] 5.34%
inactive: [1] 34.1% | [2] 36.9% | [3] 30.4% | [4] 28.7% | [6] 44.1% | [7] 46.7% | [9] 25.7% | [10] 42.5% | [11] 21.1% | [13] 32% | [14] 64.7% | [15] 56.7% | [16] 35.3% | [17] 15% | [18] 39.9% | [19] 34.7%

C[C@H]1Oc2cc(cnc2N)-c2c(nn(C)c2C#N)CN(C)C(=O)c2ccc(F)cc21
inactive: [1] 91.9% | [2] 79.4% | [3] 95.6% | [4] 69.7% | [5] 85.5% | [6] 73.1% | [7] 85.9% | [8] 96.4% | [9] 58.5% | [10] 71.9% | [11] 96.7% | [12] 33% | [13] 83.8% | [14] 110% | [15] 96.6% | [16] 81.7% | [17] 99.3% | [18] 70.9% | [19] 74.2% | [20] 87.4%

Cn1cc(-c2ccc(F)c(C(F)(F)F)c2)nc1C1CCN(c2ncnc3[nH]ncc23)CC1
inactive: [1] 77.3% | [2] 77.8% | [3] 76.5% | [4] 72.5% | [5] 56.7% | [6] 44.7% | [7] 70.8% | [8] 51.5% | [9] 74.3% | [10] 83.4% | [11] 70% | [12] 60.8% | [14] 52.5% | [15] 48% | [16] 71% | [17] 95.1% | [18] 75.7% | [19] 69.4%
active: [13] -15%

Cn1ncc(Cl)c1-c1cc(C(=O)N[C@H](CN)Cc2ccc(F)c(F)c2)oc1Cl
active: [2] -32.7% | [3] -78.6% | [4] -43.8% | [5] -52.6% | [7] -65.8% | [8] -75.1% | [9] -89.4% | [10] -78.5% | [11] 6.57% | [12] -11.7% | [13] -86.4% | [14] 2.29% | [15] -86.5% | [16] -25% | [17] -96.2% | [18] -78.5% | [19] -88.8%
inactive: [1] 19.1% | [6] 23.1%

O=C(COc1ccc(/C=C2\Cc3ccc(Cl)cc3C2=O)cc1)Nc1nccs1
inactive: [1] 118% | [2] 121% | [3] 126% | [4] 92.2% | [5] 98.2% | [6] 114% | [7] 113% | [8] 96.8% | [9] 98.5% | [10] 103% | [11] 98.5% | [12] 108% | [13] 86.6% | [14] 83.8% | [15] 108% | [16] 96% | [17] 99.3% | [18] 95.3% | [19] 93%

C/C(=C(/c1ccc(Cl)cc1)c1ccc(OCCN2CCCC2)cc1)c1ccccc1
inactive: [1] 86.4% | [3] 62.4% | [4] 61.3% | [5] 66.6% | [6] 87.9% | [7] 77.5% | [8] 58.8% | [9] 44.7% | [10] 28.3% | [13] 86.1% | [14] 80.7% | [15] 63.9% | [16] 64.5% | [17] 14.9% | [18] 48.9% | [19] 30.6%
active: [2] 6.72% | [11] 8.01% | [12] 4.46%

CCCCCCCC12Cc3ccccc3C1=Nc1c(c3ccccc3n1C)C2=O (stereo not drawn)
inactive: [1] 120% | [2] 85.9% | [3] 95.2% | [4] 82.4% | [5] 104% | [6] 100% | [7] 97.4% | [8] 111% | [9] 82.3% | [10] 95.3% | [11] 91.7% | [12] 58.8% | [13] 89.2% | [14] 95% | [15] 88.5% | [16] 78.2% | [17] 90.8% | [18] 74.8% | [19] 87.8% | [20] 113%

CCCCCC(=O)OCc1ccc(Cl)c(Cl)c1
inactive: [1] 105% | [2] 98.8% | [3] 90.4% | [4] 110% | [5] 116% | [6] 99.3% | [7] 108% | [8] 105% | [9] 103% | [10] 104% | [11] 109% | [12] 109% | [13] 96.5% | [14] 105% | [15] 98.2% | [16] 96.3% | [17] 108% | [18] 106% | [19] 96%

CCn1c(-c2nonc2N)nc2c(C#CC(C)(C)O)ncc(OC[C@H]3CCCNC3)c21
inactive: [1] 64.4% | [2] 38.8% | [3] 84.2% | [4] 84.2% | [6] 81% | [7] 41.4% | [8] 27.1% | [9] 130% | [10] 71% | [11] 82.4% | [12] 56.2% | [14] 67.8% | [15] 41.8% | [16] 56.1% | [17] 91.7% | [18] 79.8% | [19] 44.1% | [20] 45.8%
active: [5] 5.93% | [13] 2.75%

COc1cc(Nc2ncc(F)c(Nc3ccc4c(n3)N(COP(=O)(O)O)C(=O)C(C)(C)O4)n2)cc(OC)c1OC
active: [5] -79.9% | [6] 7.3% | [8] -70.1% | [12] -0.77% | [13] -95.5% | [19] -69%
inactive: [1] 30.9% | [2] 32.3% | [3] 53.1% | [4] 15.9% | [7] 15.5% | [9] 66.2% | [10] 39% | [11] 21.4% | [14] 31.4% | [15] 29.5% | [16] 33.5% | [17] 43.8% | [18] 18.8% | [20] 45.6%

C=CC(=O)N1CCC(Oc2cc3c(Nc4ccc(Cl)c(Cl)c4F)ncnc3cc2OC)CC1
inactive: [1] 24.2% | [2] 12.6% | [3] 60.9% | [4] 17.3% | [7] 15.9% | [9] 24.4% | [10] 28.8% | [11] 21.2% | [14] 32.4% | [15] 32.8% | [16] 14.2% | [17] 18.7% | [18] 20.7% | [20] 63.3%
active: [5] -46.6% | [6] 8.38% | [8] -8.55% | [12] -16.4% | [13] -18.4% | [19] -66.1%

Cc1ccc(-n2nc(C(C)(C)C)cc2NC(=O)NCc2cc(F)ccc2Oc2ccc3c(cnn3CCO)c2)cc1
inactive: [1] 42.4% | [4] 14.1% | [6] 34.8% | [7] 26.9% | [8] 21.7% | [11] 17.5% | [13] 32.7% | [14] 48.1% | [15] 31.3% | [16] 33.5%
active: [2] 3.71% | [3] -6.23% | [5] -10.3% | [9] -11.2% | [10] 9.06% | [12] 5.67% | [17] -19.5% | [18] 7.75% | [19] 5.06% | [20] 0.876%

COc1cccc2cc(-c3nc(C4CCC(C(=O)O)CC4)n4ncnc(N)c34)[nH]c12 (stereo not drawn)
inactive: [1] 19.2% | [2] 14% | [4] 19.2% | [6] 16.2% | [11] 16.4% | [12] 14.3% | [14] 15.7% | [16] 13.3%
active: [3] -12% | [5] -23.8% | [7] -31.2% | [8] -25.6% | [9] -22.8% | [10] 4.34% | [13] -43.1% | [15] 9.1% | [17] -28.7% | [18] -32.2% | [19] -4.84% | [20] -9.6%

CNS(=O)(=O)Nc1nccc(Cc2c(C)c3ccc(Oc4ncccn4)cc3oc2=O)c1F
active: [3] 4.1% | [9] -5.41% | [18] 4.49% | [20] 8.61%
inactive: [1] 61.3% | [2] 26.2% | [4] 41% | [5] 44.9% | [6] 78% | [7] 70.6% | [8] 68% | [10] 13.3% | [11] 63.7% | [12] 10.4% | [13] 78.1% | [14] 63.7% | [15] 54.8% | [16] 101% | [17] 23.1% | [19] 25.6%

CCN(CCCOc1ccc2c(Nc3cc(CC(=O)Nc4cccc(F)c4)[nH]n3)ncnc2c1)CCOP(=O)(O)O
inactive: [1] 88.5% | [2] 48.4% | [3] 31.9% | [4] 79.5% | [5] 96.7% | [6] 76% | [7] 73.5% | [8] 48.8% | [9] 49.9% | [10] 45.1% | [11] 84.7% | [12] 30.5% | [13] 80.5% | [14] 71.1% | [15] 71.8% | [16] 80% | [17] 99.8% | [18] 53.7% | [19] 42%
